# Bioassay records as filed in PubChem BioAssay.
# Hits are enriched below; roughly 3.6% of the tested compounds scored in any of these assays.
# esBAF inh: inhibitors of esBAF chromatin remodeling in mouse ES cells; Bmi1-luciferase knock-in reporter, 24 h; 100% = twice the neutral-well signal; reporter increase, % at 12.5 µM; 350,000 compounds, 2% hits; in the data active = activation above about 40%; inconclusive = no clear call, values can overlap the other calls;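 note: 0% = median of the plate's neutral control wells and 100% = double that signal; a rise in the Bmi1 reporter signal indicates esBAF inhibition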
# A3A deaminase: human APOBEC3A DNA deaminase inhibition; 330,000 compounds, 0.41% hits; inhibition, % at 20 µM; P31941; recombinant A3A, FAM/TAMRA ssDNA deamination fluorescence; AID 493011;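 active = at least 40% inhibition at 20 µM here, with at most 30% in a related deaminase screen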;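 note: plate controls were A3A with DMSO for no effect and wells lacking A3A enzyme for full effect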
# Target sequence (P31941 whole entry, looked up): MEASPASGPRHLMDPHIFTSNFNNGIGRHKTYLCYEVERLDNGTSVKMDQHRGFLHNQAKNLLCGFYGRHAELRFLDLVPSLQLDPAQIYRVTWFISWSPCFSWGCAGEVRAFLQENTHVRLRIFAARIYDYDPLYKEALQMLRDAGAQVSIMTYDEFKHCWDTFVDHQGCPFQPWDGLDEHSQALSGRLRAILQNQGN
# PHOSPHO1 block: blocks human PHOSPHO1 phosphatase activity. recombinant PHOSPHO1, absorbance phosphatase assay. Q8TCT1. inhibition, % at 13.3 µM. 290,000 compounds, 1.1% hits; in the data active = inhibition above about 60%
# MITF TRPM1 HTS: MITF TRPM1 promoter activation in melanoma cells; 300,000 compounds, 0.75% hits; SK-MEL-5 TRPM1-promoter luciferase, 24 h; % of positive control, neutral wells = 0; activation, % at 12.5 µM;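 active = mean activation of at least 80% with every replicate also reaching 80%; inconclusive = mean reaches 80% but some replicate falls short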;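 note: 0% = neutral control wells and 100% = parthenolide positive control wells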
# A3G deaminase: APOBEC3G (human) deaminase inhibition | recombinant A3G, ssDNA deamination FAM/TAMRA fluorescence | inhibition, % at 20 µM | 330,000 compounds, 0.28% hits | AID 493012;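 active = inhibition of at least 40% at 20 µM, with no more than 30% in the related APOBEC3A deaminase screen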;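 note: plate controls were DMSO wells with A3G for no effect and wells lacking A3G enzyme for full effect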
# Target sequence (Q9HC16 whole entry, looked up): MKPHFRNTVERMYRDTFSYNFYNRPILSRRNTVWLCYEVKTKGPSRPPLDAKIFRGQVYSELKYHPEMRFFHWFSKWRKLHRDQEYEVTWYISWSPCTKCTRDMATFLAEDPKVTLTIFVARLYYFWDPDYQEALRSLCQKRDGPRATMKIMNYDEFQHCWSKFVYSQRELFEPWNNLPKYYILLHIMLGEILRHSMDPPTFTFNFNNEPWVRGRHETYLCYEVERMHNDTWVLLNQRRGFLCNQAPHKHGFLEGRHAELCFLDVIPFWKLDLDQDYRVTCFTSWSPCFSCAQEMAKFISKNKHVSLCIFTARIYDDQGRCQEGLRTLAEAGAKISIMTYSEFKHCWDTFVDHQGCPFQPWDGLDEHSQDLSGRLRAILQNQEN
# Wnt act: activators of Wnt/beta-catenin signaling | Wnt/beta-catenin reporter cell assay, activator, plate reader | activation, % at 9.35 µM | 300,000 compounds, 1.2% hits | AID 743398; in the data active = activation above about 30%, passing the limit was not always enough; inconclusive = no clear call, values can overlap the other calls;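 note: 0% = neutral control wells and 100% = positive control wells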
# The depositor's hits bear a star; ? = inconclusive; / = no result shown.
SMILES,esBAF inh,A3A deaminase,PHOSPHO1 block,MITF TRPM1 HTS,A3G deaminase,Wnt act
Cc1sc(NC(=O)c2ccco2)nc1-c1ccccc1,/,-2,-22,96*,-5,/
Fc1ccc(-c2ccc(Nc3cccc(F)c3)nn2)cc1,52*,4,39,69,-7,6
O=C(Nc1ccccc1)C1=C[C@H](c2ccc3c(c2)OCO3)C[C@H](OCCCCO)O1,48*,-3,1,30,-5,10
CCOC(=O)c1[nH]c2ccc(OC)cc2c1NC(=O)c1ccccc1C(=O)O,/,-3,23,13,-7,13
COc1cccc(-c2noc(CCC(=O)N3CCN(c4cc(C)ccc4C)CC3)n2)c1,2,2,/,0,0,-1
O=C(N/N=C/C=C\c1ccccc1)c1cnccn1,/,-1,11,14,-3,-1
CCc1ccc(/C=N\NC(=O)c2ccc(Br)o2)s1,/,-2,12,51,-5,/
COC(=O)c1c(-c2ccc(OC)cc2)sc2ccc(N3CCOCC3)cc12,42*,-3,/,69,-7,11
Cc1nc2ccc(C(=O)OCc3ccccc3Br)cc2nc1C,102*,2,21,71,7,0
O=C(CSc1nc2ccccc2[nH]1)N1CCCCC1,23,2,12,106*,0,/
Cc1ccc(-c2nn3c(C)nnc3s2)cc1NC(=O)c1ccc(-c2ccc(Cl)cc2Cl)o1,-4,43*,23,-100,-3,/
CCC1(c2ccc(F)cc2)NC(=O)N(CC(=O)N2CCN(C(=O)c3cccs3)CC2)C1=O (stereo not given),-8,1,/,-19,-9,2
COc1ccc(-c2noc(Cc3cccs3)n2)cc1,55*,1,-28,119*,-7,16
Clc1ccc(-c2nc(C3CCCCC3)no2)cc1,76*,-1,42,91*,-6,71*
Clc1ccc(-c2csc(N3CCCCCC3)n2)cc1,2,2,19,/,2,8
O=C(Nc1nccs1)c1ccc(Br)cc1,43*,-5,19,?,-10,12
O=C(Cc1ccccc1[N+](=O)[O-])NCc1ccccc1Cl,28,-1,23,51,-6,2
O=C(C[C@@H]1C=C[C@@H](NC(=O)Nc2ccc(C(F)(F)F)cc2)[C@H](CO)O1)NCc1cccc(F)c1,2,/,/,/,/,/
Cc1cccc(/C=N/n2c(-c3ccccn3)n[nH]c2=S)c1,/,-1,-4,/,57*,/
Cc1ccc(-c2nc3ccc(Br)cn3c2Cc2cccc(F)c2)cc1,51*,/,/,/,/,-2
Cc1cc(C)c2nc(N3CCCC(C(=O)NC4CCCC4)C3)sc2c1 (stereo not given),58*,-2,32,25,1,1
CN(C)c1ccc(NC(=O)c2ccc3nc[nH]c3c2)cc1,48*,1,22,71,1,22
O=C(CCl)N1c2ccccc2Oc2ccc3ccccc3c21,50*,/,/,-87,/,8
O=C(C[C@H]1CC[C@@H]2[C@H](COC[C@H](O)CN2C(=O)c2cccnc2)O1)Nc1ccc(-c2ccccc2)cc1,6,/,/,/,/,/
NC(=O)c1ccccc1OCc1nc2ccccc2s1,16,-2,36,55,-5,42*
SMILES,esBAF inh,A3A deaminase,PHOSPHO1 block,MITF TRPM1 HTS,A3G deaminase,Wnt act
CC(C)C#Cc1cnc2c(c1)C(=O)N([C@H](C)CO)C[C@@H](C)[C@@H](CN(C)C(=O)c1cccnc1)O2,6,/,/,/,/,/
CC(C)CC#Cc1cnc2c(c1)C(=O)N([C@@H](C)CO)C[C@@H](C)[C@@H](CN(C)C(=O)c1ccc3c(c1)OCO3)O2,-1,/,/,/,/,/
CCCCc1nc2cc(C(=O)N3CCC(OC)CC3)ccc2o1,22,-5,12,19,-5,16
COc1ccc(NC(=O)c2ccc3c(c2)N(C)CCS3)cc1,85*,-2,12,/,1,53*
CCCCC(=O)NNC(=S)NC(=O)CCC,-7,-4,-4,-3,2,/
C[C@H]1CN([C@@H](C)CO)C(=O)Cc2cc(NS(=O)(=O)c3ccc(Cl)cc3)ccc2O[C@@H]1CN(C)C,0,/,/,/,/,/
Cn1cccc1C(=O)C(=O)Nc1cc(Cl)cc(Cl)c1,49*,-4,7,46,2,7
Cc1noc(C)c1NC(=O)Nc1ccc2c(c1)C(=O)N(C)[C@H]1CC[C@@H](CC(=O)N[C@H]3CCN(Cc4ccccc4)C3)O[C@H]1CO2,-1,/,/,/,/,/
C[C@@H]1CCCCO[C@H](CN(C)C(=O)NC2CCCCC2)[C@@H](C)CN([C@@H](C)CO)C(=O)c2cc(NC(=O)CCC(F)(F)F)ccc2O1,0,/,/,/,/,/
Cc1nn(C)cc1/C=N/NC(=S)Nc1ccccc1,69*,-3,60,/,6,40*
CCOC(=O)c1sc(NC(=O)Nc2cccc(Cl)c2)cc1C,/,0,-13,60,-6,35*
C/C=C/c1ccc([C@H]2[C@@H](CO)N(C(=O)CC)[C@H]2CNC(=O)CC2CC2)cc1,7,/,/,/,/,/
CC(C)c1cc2cc3ccc(=O)oc3cc2o1,52*,-1,10,94*,-3,-2
CCCNC(=O)C[C@H]1CC[C@@H]2[C@@H](COc3ccc(NS(=O)(=O)CC)cc3C(=O)N2C)O1,-2,/,/,/,/,/
COC(=O)C1=C(C)N(Cc2ccccc2C(F)(F)F)C(=NCC2CC2)NC1CCc1ccccc1 (stereo not given),/,/,/,/,/,-11
O=C1C(=O)N(CCO)C(c2ccccc2)/C1=C(\O)c1ccccc1 (stereo not given),-6,-3,13,7,-3,-4
Cc1cccnc1Nc1nc(-c2ccc(O)c(O)c2)cs1,-13,-3,30,45,-7,15
Cc1snc2sc(C(=O)c3ccc(Br)cc3)c(N)c12,/,-3,86*,88*,-5,/
Cc1cc(C(=O)CSc2nnc(N)s2)c(C)n1Cc1cccs1,/,1,-11,-15,-4,4
COc1ccccc1/C=C/C=N/n1c(-c2ccc(C)cc2)n[nH]c1=S,/,-1,86*,-11,-1,-2
C[C@@H]1CCCCO[C@@H](CN(C)C)[C@H](C)CN([C@@H](C)CO)C(=O)c2cc(NC(=O)Cc3ccccc3)ccc2O1,3,/,/,/,/,/
COc1ccc(NC(=S)Nc2ncccc2C)c(OC)c1,48*,4,26,68,4,14
Cc1noc(C)c1CSc1nc2ccccc2[nH]1,-8,2,-8,4,9,-2
CCN(CC)Cc1ccc(NC(=O)c2sc3cc(Cl)ccc3c2Cl)cc1,/,0,60*,/,10,-2
COc1ccc(-c2cn(-c3ccccc3)c(=S)[nH]2)cc1OC,44*,-2,33,17,0,5
C[C@@H]1CN([C@H](C)CO)C(=O)Cc2cc(NC(=O)Cc3ccccc3)ccc2O[C@H]1CN(C)S(C)(=O)=O,-3,/,/,/,/,/
CC(C=NNc1ccc([N+](=O)[O-])cn1)=Cc1ccccc1,-8,/,/,78,/,64*
CCCc1cc(C(=O)Nc2cc(OC)c(Cl)cc2OC)no1,-3,-1,-18,-19,-7,-1
Cc1ccc(C(=O)N/C(N)=N/c2nc3ccccc3o2)cc1,43*,0,2,51,-4,/
